Compounds with a hit are over-represented: about 2.3% of the library has one in this group of screens.
CHO-K1 Ca ag: nonselective activator or artifact in parental CHO-K1 cells; hit rate 0.48% among 360,000; activation, % at 3 µM; Fluo-8 calcium fluorescence; scaled to maximal ATP response, vehicle zero; in the data active means activation above about 15%;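 further: untransfected CHO-K1 host cells lacking M1 receptor as counterscreen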
CHRM1 antagonist: antagonists of human M1 muscarinic receptor | inhibition, % at 3 µM | P11229 | CHO-K1 hM1, Fluo-8 calcium fluorescence, ACh EC80 antagonist | hit rate 1.3% among 360,000;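 active means percent inhibition above its own plate's cutoff, namely the mean of that plate's compound wells plus 3 SD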;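 further: peak over basal fluorescence ratio during 140 s after agonist addition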
Target sequence (P11229 whole entry, looked up): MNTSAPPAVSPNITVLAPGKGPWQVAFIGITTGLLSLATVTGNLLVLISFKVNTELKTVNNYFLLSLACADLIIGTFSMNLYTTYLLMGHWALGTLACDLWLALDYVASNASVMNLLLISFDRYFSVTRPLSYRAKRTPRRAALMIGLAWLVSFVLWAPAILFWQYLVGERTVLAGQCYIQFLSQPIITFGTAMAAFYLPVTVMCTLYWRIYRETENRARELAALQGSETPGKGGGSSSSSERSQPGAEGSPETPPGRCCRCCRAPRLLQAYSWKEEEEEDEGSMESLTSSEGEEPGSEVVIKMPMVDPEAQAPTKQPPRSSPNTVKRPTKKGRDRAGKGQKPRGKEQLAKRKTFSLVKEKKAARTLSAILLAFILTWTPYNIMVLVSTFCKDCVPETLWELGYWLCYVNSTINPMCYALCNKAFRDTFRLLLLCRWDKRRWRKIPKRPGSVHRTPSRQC
CHO-K1 Ca antag: counter-screen for M1 antagonists: effect in parental CHO-K1 cells | ATP-induced calcium, Fluo-8 fluorescence | inhibition, % at 3 µM | hit rate 0.6% among 360,000 | AID 602250;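 active means inhibition above a per-plate cutoff, the plate's mean sample inhibition plus 3 SD, cut at about 24% in these data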
M1 PAM: human CHRM1 positive allosteric modulation; CHO-K1 hM1, Fluo-8 calcium fluorescence, ACh EC20; 0% = ACh EC20, 100% = maximal ACh; activation, % at 3 µM; hit rate 0.088% among 360,000; AID 588819; in the data active means activation above about 19%, passing the limit was not always enough
M1 ag: agonists of human M1 muscarinic receptor. P11229. CHO-K1 hM1, Fluo-8 calcium fluorescence, agonist mode; 0% DMSO, 100% acetylcholine EC100. activation, % at 3 µM. hit rate 0.33% among 360,000. AID 588814;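 active means activation above the run's mean compound activation plus 3 SD, cut at about 16% in these data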;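 further: peak over basal fluorescence ratio within a 140 s kinetic read after compound addition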
M1 PAM parental: nonselective activator or artifact in parental CHO-K1 calcium assay. activation, % at 3 µM. hit rate 0.02% among 360,000. ATP EC20, Fluo-8 calcium fluorescence; 0% at ATP EC20, 100% at ATP max;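 active means activation above the run cutoff, the mean activation of all test compounds plus 3 SD, cut at about 40% in these data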;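 further: peak over basal fluorescence ratio in a 140 s read after ATP addition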
Large screens that a line does not name were inactive.

Cc1cccc2sc(N(CCCN(C)C)C(=O)c3ccco3)nc12	CHRM1 antagonist 76
Cc1oc2c(CN3CCC(C)CC3)c(O)ccc2c(=O)c1-c1ccccc1	none
CC/C(=N\NC(=O)CSCc1ccccc1Cl)c1ccc2c(c1)OCCO2	none
CCC(C)c1c(O)nc(SCC(=O)N2CCCCC2)[nH]c1=O (configuration not stated)	none
CCc1ccc(S(=O)(=O)NCc2ccc(C(=O)NCCN(Cc3ccccc3)C(C)C)cc2)cc1	CHRM1 antagonist 67.9
N#CC1=C(N)SC(N)=C(C#N)C1Cc1ccccc1	none
O=C(NCCCN1CCCC1)c1ccc2c(c1)N(Cc1ccccc1)CCS2	none
COc1cc(N/C(=N/S(=O)(=O)c2ccccc2)c2ccccc2)ncn1	CHO-K1 Ca antag 25
COc1ccc(-c2cc(C3CCN(Cc4ccc([N+](=O)[O-])cc4)CC3)[nH]n2)cc1	none
O=C(COc1ccc([N+](=O)[O-])cc1Cl)N1CCOCC1	none
COc1ccc(C(=O)Nc2c3c(nn2-c2ccc(Cl)cc2)CS(=O)(=O)C3)cc1	none
O=C(N/C(=C/c1ccco1)C(=O)N1CCCCCC1)c1ccccc1	none
O=C(Nc1nc2c(F)cc(F)cc2s1)C1CC1	CHO-K1 Ca antag 31
O=C(NNC(=S)NC(=O)c1ccc(Br)cc1)c1cccc([N+](=O)[O-])c1	CHO-K1 Ca ag 20.9, M1 ag 35.5
COc1ccc(OCC(=O)OC2CCN(C)CC2)cc1	none
Cc1ccccc1N1C(=O)CC(N(O)c2ccccc2)C1=O (configuration not stated)	none
COCCCNC(=O)Cc1coc2ccc3ccccc3c12	none
CN1CCN(CC#CCn2c3ccccc3c3ccccc32)CC1	CHRM1 antagonist 36
Nc1ccc(S(=O)(=O)Nc2nc(-c3ccccc3)cc(-c3ccccc3)n2)cc1	none
O=C(c1cc2cc(F)ccc2[nH]1)N(Cc1cccnc1)CC1CCCN(C2CCCCC2)C1 (configuration not stated)	CHRM1 antagonist 35
CCc1nc2ccc(C(=O)NCCc3c[nH]c4ccccc34)cn2c1N(C)Cc1ccc(N(C)C)cc1	none
O=S(=O)(c1ccc(N2CCCC2)nc1)N1CCCC1	none
CC(C)NC(=O)c1ccc2c(c1)N(Cc1ccccc1)C(=O)C(C)(C)O2	CHO-K1 Ca antag 24
CCNc1nc(OC)nc(N(OC)S(=O)(=O)c2ccc(C)cc2)n1	none
CC(C)Cn1c(=O)c2ccccc2n2c(CCC(=O)O)nnc12	none
CC1=C(C)CS(=O)N(S(=O)(=O)c2ccccc2)C1 (configuration not stated)	none
COc1ccc([C@H]2C[C@H](O)[C@@H](n3cc(COC(=O)c4ccccc4)nn3)CN2Cc2cccs2)cc1	CHO-K1 Ca antag 31
CCN(CC)CCOC(=O)C1(c2ccc([N+](=O)[O-])cc2)CCCC1	CHRM1 antagonist 95.9
O=C(C1CCCN(S(=O)(=O)c2cccs2)C1)N1CCc2ccccc2C1 (configuration not stated)	none
CCOC(=O)C1CCCN(C(=O)c2ccc(S(=O)(=O)N3CCCC3)cc2)C1 (configuration not stated)	CHRM1 antagonist 38.8
O=C(Nc1nc(-c2ccccc2)cs1)c1ccc(N2CCOCC2)c([N+](=O)[O-])c1	CHO-K1 Ca antag 25
O=S(=O)(Oc1ccc(C(=S)N2CCOCC2)cc1)c1ccc(Cl)cc1	none
CN(C)CCCNc1ncnc2c1c(-c1ccccc1)cn2-c1ccccc1	none
Cc1c(C(C)C)c(=O)n(-c2ccc(S(=O)(=O)NCc3ccccc3)cc2)n1C	CHRM1 antagonist 34.0, CHO-K1 Ca antag 24.5
O=C(Nc1cccc(Cl)c1)Nc1nnc(-c2ccncc2)s1	CHO-K1 Ca antag 33.1
Cc1ccc(C(=O)Nc2cccc(C(F)(F)F)c2)cc1NC(=O)c1csc(-c2ccncc2)n1	none
O=C(COc1ccccc1)NCC(=O)N/N=C/c1cc(Br)ccc1OCc1ccccc1	none
CCC(C)(C#CCN1CCCCC1)OCCC#N (configuration not stated)	CHRM1 antagonist 69
CC#CC[N+](C)(C)CCCCCCCCCC	CHRM1 antagonist 57.0
S=C1NC[C@H](Cc2ccccc2)N1CCCCC1CCCCC1	none
CC(SCC(=O)NC12CC3CC(CC(C3)C1)C2)C(=O)O (configuration not stated)	none
COc1cc(/C=N\NC(=O)C2COc3ccccc3O2)cc(OC)c1O (configuration not stated)	CHO-K1 Ca ag 21
CCCC(C)C(=O)Nc1nnc(CCc2ccccc2)s1 (configuration not stated)	none
Cc1ccc(S(=O)(=O)N/N=C/c2ccc(OC3CSC3)cc2)cc1	CHO-K1 Ca ag 17, CHRM1 antagonist 37, M1 ag 29
O=C1NCCN1CCNc1nc(NCc2ccccc2)nc2ccsc12	CHO-K1 Ca ag 32, CHRM1 antagonist 70, CHO-K1 Ca antag 27, M1 ag 47
NS(=O)(=O)c1ccc(NC(=S)Nc2ccc(C(=O)N3CCCCC3)cc2)cc1	CHO-K1 Ca ag 16
CC1(C(=O)NCc2ccccc2Br)CCN1C(=O)Cc1ccc(-c2ccccc2)cc1 (configuration not stated)	none
CC(O)CNc1nc(N)[nH]c(=O)c1N=Nc1ccccc1 (configuration not stated)	none
CCCCN(C)c1c(C)nc2ccc(C(=O)NCCOc3ccc(OC)cc3)cn12	CHRM1 antagonist 39, CHO-K1 Ca antag 30
COC(=O)c1ccc(CNC(=O)c2cc(S(=O)(=O)NCc3ccccc3)ccc2C)cc1	CHO-K1 Ca antag 24.5
COc1ccc2ccccc2c1C=NN1CCCCC1	M1 ag 21.4
Cc1ccc2c(c1)N(CC(=O)N1CCCCCC1)C(=O)C(C)O2 (configuration not stated)	none
COc1cc(CCC(=O)N2CCN(c3ncccn3)CC2)cc(OC)c1OC	none
CCN(c1ccccc1)S(=O)(=O)c1cccc(C(=O)NCC(c2cccs2)N(C)C)c1 (configuration not stated)	CHRM1 antagonist 52
O=C(Nc1ccc2c(c1)OCO2)c1ccccc1	none
CC(C)(C)OC(=O)NCCCCCNC(=O)c1nc[nH]c1C(=O)NCc1ccc(CNC(=O)OC(C)(C)C)cc1	CHO-K1 Ca ag 15.5, CHRM1 antagonist 67.8
COc1ccc(CNC(=O)C2(C)Cc3c(-c4ccc(N(C)C)cc4)ccnc3O2)cc1OC (configuration not stated)	none
COCCNC(=O)C1CCCN(S(=O)(=O)c2c(C)noc2/C=C/c2cccs2)C1 (configuration not stated)	none
O=C(Nc1ccc(N2CCOCC2)c(Cl)c1)c1ccc(Br)o1	CHRM1 antagonist 41
O=C1Nc2ccccc2Oc2cc([N+](=O)[O-])cc(Oc3ccccc3)c21	none
CN(/N=C/c1ccc(-c2ccc([N+](=O)[O-])cc2)o1)c1ccccc1	CHO-K1 Ca ag 17, CHO-K1 Ca antag 30
Cc1nc2nc(SCC(=O)NCCCN3CCCCCC3)nn2c(C)c1Cc1ccccc1Cl	CHRM1 antagonist 100
CN1CCC(Oc2ccccc2Sc2ccccc2)CC1	CHRM1 antagonist 100
CC(C)C[C@@H]1CN=C(N)N1C[C@@H]1CCCN1C[C@H](C)N1C[C@@H](Cc2ccccc2)N(CCc2ccc(Cl)c(Cl)c2)C1=N	none
NS(=O)(=O)c1ccc(CCNC(=O)c2ccc3c(c2)N(Cc2ccccc2)CCS3)cc1	CHRM1 antagonist 37
CCc1nn(CC(=O)NCCCN(C)C2CCCCC2)c(=O)c2cc3occc3n12	none
CCOC(=O)NC(NC(=O)OCC)C(=O)c1ccc(F)cc1	none
Cc1ccc(NC(=O)CSc2ccc(Br)cc2)cc1S(=O)(=O)N1CCOCC1	none
Cc1nn(S(=O)(=O)c2cccs2)c(C)c1Sc1ccc([N+](=O)[O-])cc1	CHRM1 antagonist 28

High-throughput results as filed in PubChem.
